Screening results: PubChem, University of Kansas High Throughput Screening Laboratory
Only some compounds are listed: those with a hit (about 3.6% of all), similar ones and a draw of the others.
mHTT-CaM PPI inh: inhibitors of human mutant huntingtin-calmodulin interaction. P42858. AlphaScreen His-mHTT/GST-CaM binding, luminescence. inhibition, % at 15 µM. 190,000 compounds, 3.6% hits. AID 1671202;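 further: 0% = both proteins with DMSO and 100% = one protein alone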
Pf apPOL block: Pf-apPOL DNA polymerase inhibition; AID 1794808; 210,000 compounds, 0.25% hits; inhibition, % at 10 µM; Recombinant Pf-apPOL, molecular beacon fluorescence, 1.5 h
Active calls of the source: *; / = no result given. No stated cut-off is given here; in the data, active means inhibition above about 50%; inactive means the rest.

SMILES	mHTT-CaM PPI inh	Pf apPOL block
C=CCn1cnc2c1c(=O)n(C1CCCC1)c(=O)n2-c1cccc(Cl)c1	1.4	-4.5
CCCCC(=O)NC(c1cccc([N+](=O)[O-])c1)c1ccc2cccnc2c1O (stereo not given)	100.0*	-7.4
CC1CCN(Cc2cc(Br)c(O)c3ncccc23)CC1	100.0*	-6.6
CCOc1cc(/C=C(\C#N)c2nc3ccc(C)cc3[nH]2)cc(Cl)c1O	84.0*	-2.8
COc1ccc(C2Nc3ccc(Br)cc3C3C=CCC32)cc1[N+](=O)[O-] (stereo not given)	86.0*	-8.7
O=S(=O)(Nc1ccc(F)cc1)c1ccc2[nH]c3c(c2c1)CCCC3	97.7*	-4.1
CCC(SC1=NCCS1)C(=O)Nc1nc(-c2ccccc2)cs1 (stereo not given)	-26.0	-9.7
O=C(Nc1ccc(N2CCCN(C(=O)C3CC3)CC2)cc1)c1cnccn1	-2.7	-0.7
O=C(NCCc1c[nH]c2ccccc12)C(=O)Nc1ccccc1F	14.1	-0.8
O=C(CSc1ccc(-c2ccccn2)nn1)c1ccc([N+](=O)[O-])cc1	99.6*	2.4
Cc1nc2c(C(=O)NC3CCCCC3C)cnn2c(C)c1Cc1cccc(Cl)c1 (stereo not given)	71.0*	-10.1
Cn1nc(COc2ccccc2)c2c1CCN(C(=O)Nc1ccc(Cl)cc1)C2	13.3	-5.1
CCC(=O)N1CCCC(COc2ccc(C(=O)N3CCOCC3)cc2)C1 (stereo not given)	3.6	-1.4
O=S(=O)(c1ccccc1)c1nc(C(c2ccccc2)c2ccccc2)oc1N1CCOCC1	26.0	2.5
O=C(c1ccc(S(=O)(=O)N2CCCCC2)cc1)N1CCN(c2ccccc2)CC1	100.2*	-20.7
CCN1CCN(C(=O)c2ccccc2C)CC1	-12.5	-1.5
Cc1ccc(C(Nc2cccc(C)n2)c2ccc3cccnc3c2O)cc1 (stereo not given)	98.0*	2.2
COC(=O)c1cnc2nc(C)ccc2c1Nc1ccc(C)cc1Cl	46.7	8.5
COCCn1cc2c3c(cccc31)CN(C(=O)Nc1cc(F)cc(F)c1)CC2	1.9	-0.5
Cc1ccccc1OCC1CNC(=O)O1 (stereo not given)	0.8	9.6
CCN1CCN(Cc2ccc(N(CC)CC)cc2)CC1	68.8*	38.3
COc1ccc(CNc2ccccc2SC)cc1OC	15.1	2.7
COc1ccc(/C=C/C(=O)Nc2c3c(nn2-c2cccc(C)c2C)CS(=O)(=O)C3)cc1OC	17.0	-3.1
COc1cc(O)c(C(CCN2CCCC(C)C2)c2ccc(N(C)C)cc2)c(OC)c1 (stereo not given)	54.7*	7.2
Cc1nc2cc(-c3noc(-c4ccccn4)n3)ccc2o1	-7.3	2.3
SMILES	mHTT-CaM PPI inh	Pf apPOL block
COc1ccccc1Nc1ncc2c(n1)CCN(Cc1ccc(OC)c(OC)c1OC)C2	-4.9	0.4
O=C(c1ccoc1)N1CCc2[nH]cnc2C1c1ccccc1 (stereo not given)	4.0	-2.7
CC(C)NC(=O)c1ccc2ncc3c(=O)n(-c4ccc(Cl)cc4)[nH]c3c2c1	51.4*	1.9
Cc1cc(C)nc(SC(NC(=O)c2ccccc2)C(=O)c2ccccc2)n1 (stereo not given)	94.0*	0.4
COc1ccc(C(=O)c2oc3ccccc3c2NC(=O)c2ccco2)cc1	-16.9	3.5
CC(=O)Nc1ccc(-c2noc(C3CCN(C(=O)c4ccc(C)cc4)CC3)n2)cc1	8.3	-1.3
CSCCC(C)(O)CNC(=O)c1cccc2ccccc12 (stereo not given)	0.9	-7.3
CC1NC2(CCN(C(=O)c3ccccc3Cl)CC2)N(CC2CCCO2)C1=O (stereo not given)	3.6	-7.7
CCc1c(C)nc(N)[n+]2c1SCC2CI (stereo not given)	7.0	3.1
Cc1ccc(-c2csc(Nc3ccccn3)n2)cc1C	25.6	4.1
CC(C)Oc1ccc(C(=O)Nc2c3c(nn2C(C)(C)C)CS(=O)C3)cc1 (stereo not given)	2.0	-40.2
CCC(=O)NC(c1ccccc1Cl)c1cc([N+](=O)[O-])c2cccnc2c1O (stereo not given)	100.0*	-3.2
Cc1cccc(CNC(=O)c2nn(C)c3c2CN(C(=O)c2ccccc2C)CC3)c1	26.6	-12.2
Cc1ccc(C(=O)N2CCc3c(c(-c4nc(-c5ccccc5)no4)nn3C)C2)cc1	4.2	-3.5
Cc1cc(C)n(CC(=O)NN)c(=O)c1C#N	-3.8	/
COc1ccc(C(CCN2CCOCC2)c2c(OC)cc(OC)c3c(-c4ccccc4)cc(=O)oc23)cc1 (stereo not given)	65.9*	-7.8
O=C(Nc1cnc(N2CCCC2)nc1)c1ccsc1	-1.4	-0.6
CCOc1ccccc1CNC(=O)c1ccc2[nH]c3c(c2c1)CN(C(C)=O)CC3	74.3*	-1.8
